For 99 compounds, outcome results are on record in PubChem BioAssay AID1347383 (Zoeller Lab, School of Medicine, Boston University, 2020).

This test is described as follows: protection of CHO cells from pyrene-fatty acid UV killing, primary screen, phospholipid biosynthesis inhibitor project, ZR-82 cells, Analyticon library, screen 2 (AID 1347383).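 Further: survival reflects blocked phospholipid synthesis cutting uptake of the phototoxic fatty acid; compound and fatty acid exposure 3 h then viability read next day.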 To be noted: ZR-82 CHO cells, CellTiter Blue, at 10 µM, peroxisome-deficient CHO-K1 variant, with DGAT-1, DGAT-2 and ACAT inhibitors. A general note: Alamar Blue is a resazurin reagent that responds to reducing activity.

Activity calls are given as the source filed them.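 How the source made its calls: active means cell survival after UV exposure 2 SD above solvent-only control wells at 10 µM, confirmed on one or two repeats; inactive means the rest.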

Regarding `C=C(C(=O)O)C(CCCCCC)C(=O)O` (centres undefined), the compound was called inactive. With `CC1(C)C=Cc2c(ccc3c2O[C@@H]2COc4cc5c(cc4[C@@]2(O)C3=O)OCO5)O1` the entry was “inactive”. Regarding `N#CC(OC(=O)c1ccccc1)c1ccccc1` (centres undefined), the compound was classed as inactive. Regarding `COC(=O)/C=C(\C)CCC1(C)C(C)CCC2(C)C(C)=CC(=O)CC21` (centres undefined), the result was inactive.

Regarding `CC(=O)N[C@@H](C(=O)O[C@H]1CCC(C)(C)[C@@H]2CCC3=C(COC3=O)[C@@]12C)C(C)C`, the compound was called inactive. For the compound `CC1=CC2=C(C(=O)OC2O)C(O)C2CC(C)(C)CC12` (centres undefined), the compound was called inactive.

In the case of `CC1NC(=O)c2ccccc2NC1=O` (centres undefined), the outcome was inactive. Take `CCC/C=C\C/C=C\CCCC/C=C\Cc1cc(O)cc(O)c1`: the outcome was inactive. The same measure for `C=C1C(=O)O[C@@H]2C[C@H](C)[C@@]3(O)C=C(C(C)=O)C4(CC3C[C@H]12)C(=O)O[C@H]1C[C@@H](C)C(CCC(C)=O)=CC[C@H]14` (some centres undefined): “inactive”; for `CC1=CC(=O)C2C(C)(C)CC(O)CC2(C)C1CO` (centres undefined): “inactive”.

On to `C#CC(O)COc1ccc(C(=O)O)cc1` (centres undefined), for which the compound was classed as inactive.

As for `CC1=C[C@H]2[C@@H](CC1=O)[C@H](C)C[C@H](O)[C@H]2C(C)C`, the result was inactive.

With `O=c1ccn(C2OC(CO)C(O)C2O)c(=O)[nH]1` (centres undefined), the call was inactive. Consider `C/C=C(/C)C(=O)O[C@H]1CC(C)=C[C@@H](O)[C@]2(C)[C@@H]1[C@](O)(C(C)C)C[C@H]2OC(=O)/C(C)=C\C`, for which the outcome was inactive. The same measure for `COC(=O)C1C(O)CCC2CN3CCc4c([nH]c5ccccc45)C3CC21` (centres undefined): “inactive”. The same measure for `CC/C=C\C/C=C\C/C=C\CCCCCCCC(=O)OCC(O)COC1OC(CO)C(O)C(O)C1O` (centres undefined): “inactive”; for `CC(C)(O)c1ccc2c(c1)CCC1C(C)(C(=O)O)CCCC21C` (centres undefined): “inactive”; for `COc1cc(CC(C)C(C)Cc2ccc(O)c(OC)c2)ccc1O` (centres undefined): “inactive”.

In the case of `CC(C)CC1NC(=O)C2CCCN2C1=O` (centres undefined), the call was inactive. On to `CCCCCCCCCCC1CC2=C(OC(CCCCCCC)CC2=O)C(=O)O1` (centres undefined), for which the result was inactive.

In the case of `O=C1c2c(O)cc(O)cc2OC(c2cc(O)c(O)c(O)c2)C1O` (centres undefined), the outcome was inactive. On to `O=c1c(O)c(-c2ccccc2)oc2cc(O)cc(O)c12`, for which the compound was called inactive. As for `O=C1CC2OC(C(O)c3ccccc3)C(O1)C2O` (centres undefined), the compound was called inactive. With `C/C=C/C1=C(Cl)C(=O)[C@@H](O)[C@@]1(O)C(=O)OC` the entry was “inactive”. With `COc1c2c(c(OC)c3oc(=O)ccc13)OC(C)(C)C(O)C2O` (centres undefined) the entry was “inactive”. In the case of `COc1cc(/C=C/c2cc(O)cc(O)c2)ccc1O`, the outcome was inactive. With `C/C=C/c1ccc2oc(-c3ccc(O)c(OC)c3)c(C)c2c1`, the result was inactive. As to `COc1c2cc(c(O)c1OC)CCCCC(O)CCc1ccc(O)c-2c1` (centres undefined), the compound was classed as inactive. The same measure for `CC(C)c1ccc2c(c1)C(=O)CC1C(C)(C(=O)O)CCCC21C` (centres undefined): “inactive”; for `CC(=O)c1ccc(O[C@@H]2O[C@H](CO)[C@@H](O)[C@H](O)[C@H]2O)cc1`: “inactive”. With `O=C(/C=C/c1ccccc1)c1ccccc1O` the entry was “inactive”; with `COc1cc(C[C@H]2COC[C@@H]2Cc2ccc(O)c(OC)c2)ccc1O`, “inactive”; with `Cc1c(O)c2c(oc1=O)C(C)(O)C(C)OC2` (centres undefined), “inactive”. As to `C=C1[C@H]2CC[C@H](C(=O)O)[C@@]23CC[C@H](C3)C1(C)C`, the call was inactive. With `CC(C)(O)[C@@H]1CCC(C)([C@H]2CC[C@]3(C)[C@@H]2[C@H](O)CC2[C@@]4(C)CC[C@H](O)C(C)(C)[C@@H]4CC[C@]23C)O1` (some centres undefined) the entry was “inactive”; with `COc1ccc(-c2coc3cc(O)ccc3c2=O)cc1O`, “inactive”; with `CC1CC(O)/C=C/C(O)CCC(=O)Cc2c(Cl)c(O)cc(O)c2C(=O)O1` (centres undefined), “inactive”. The same measure for `O=C(CCc1ccc(O)c(O)c1)CCC(O)Cc1ccc(O)c(O)c1` (centres undefined): “inactive”; for `CC(C)=CCc1c2c(c(O)c3c(=O)c(-c4ccc(O)c(O)c4)coc13)C=CC(C)(C)O2`: “inactive”; for `C=C[C@H](/C=C\c1ccc(O)cc1)c1ccc(O)cc1`: “inactive”. On to `COc1cc(C(O)C(C)O)ccc1OC(C)Cc1cc(OC)c(OC)c(OC)c1` (centres undefined), for which the compound was classed as inactive.

On to `O=C1CC(c2ccc(O)c(O)c2)Oc2cc(O)cc(O)c21` (centres undefined), for which the outcome was inactive.

Regarding `Cc1cc2c(CO)cc(O)cc2o1`, the result was inactive.

Take `CCCCc1c(CC=C(C)C)[nH]c(=O)c(C)c1O`: the result was inactive. `CSCC1OC(n2cnc3c(=O)[nH]cnc32)C(O)C1O` (centres undefined): the outcome was inactive. Consider `O=C(O)CC(O)(Cc1ccc(O)cc1)C(=O)O` (centres undefined), for which the result was inactive. With `CC1(O)CCC2C(C3C1CCC3(C)O)C2(C)C` (centres undefined) the entry was “inactive”. The same measure for `CO[C@@H]1[C@H](OC(=O)/C=C/C(O)C(C)O)CC[C@]2(CO2)[C@H]1[C@@]1(C)O[C@@H]1CC=C(C)C` (some centres undefined): “inactive”. The same measure for `C/C=C(/C)C(=O)Oc1c(OC)c(OC)cc2c1-c1c(cc(OC)c(OC)c1OC)C[C@](C)(O)[C@@H](C)C2`: “inactive”; for `Cc1cc(O)c2c3c(c(O)c4c(c13)OC(C)C4(C)C)C(=O)O2` (centres undefined): “inactive”.

For the compound `Oc1cc(O)c2c(c1)O[C@H](c1ccc(O)c(O)c1)[C@H](O)C2`, the result was inactive.

For `C=CC(C)(C)c1cc(/C=C/C(=O)c2ccc(OC)cc2)c(O)cc1O`, the call was inactive.

Turning to `C/C1=C\CCC2=CC(OC2=O)C(C)(C)/C=C\C1=O` (centres undefined), the outcome was inactive. With `CC(C)Cc1cnc(CCC(N)=O)c(=O)[nH]1`, the compound was classed as inactive. On to `COc1ccc(/C=C/C(=O)O)cc1`, for which the compound was called inactive. On to `CC(C)=CCC/C(C)=C/Cc1c(O)c(CC=C(C)C)c2oc3ccc(O)cc3c(=O)c2c1O`, for which the compound was classed as inactive. Consider `C/C=C/C1C=CC(O)C(O)C1C(O)C(C)=O` (centres undefined), for which the call was inactive. For the compound `CC1C=CC2CCCCC2C1CCC1CC(O)CC(=O)O1` (centres undefined), the result was inactive. As to `C=CC(C)(C)c1cc2cc3c(cc2oc1=O)OC(C(C)(C)OC(C)=O)C3` (centres undefined), the call was inactive. For `CO[C@@H]1[C@H](O)CC[C@]2(CO2)[C@H]1[C@@]1(C)O[C@@H]1CC=C(C)C`, the result was inactive. In the case of `COc1cc(O)cc2occ(-c3ccc(O)cc3O)c(=O)c12`, the outcome was inactive. Regarding `CC(=O)O[C@H]1CC2C(COC(=O)CC(C)C)=CO[C@@H](OC(=O)CC(C)C)C2[C@@]12CO2` (some centres undefined), the outcome was inactive. As for `OC1CC(c2ccccc2)C(O)C(O)C1c1ccccc1` (centres undefined), the outcome was inactive. With `C[C@H]1C=CC2=CCCC[C@@H]2[C@H]1CC[C@@H]1C[C@@H](O)CC(=O)O1` the entry was “inactive”; with `O=C1CC(c2ccc(O)cc2)Oc2cc(O)ccc21` (centres undefined), “inactive”; with `CCOC(=O)C1C(=O)C(=O)Nc2ccccc21` (centres undefined), “inactive”. In the case of `CCCC(O)C1OCC2=C1C(O)C1OC1C2O` (centres undefined), the compound was called inactive. For `CC(=O)C(C)C1OC(CCO)c2cc(C)ccc2C1C` (centres undefined), the compound was classed as inactive. With `COc1cc(CC(C)C(C)Cc2ccc(O)c(O)c2)ccc1O` (centres undefined) the entry was “inactive”. With `C/C=C/C(O)CC(=O)O` (centres undefined) the entry was “inactive”; with `C=CCc1cc(OC)c(OC(C)C(O)c2ccc(O)c(OC)c2)c(OC)c1` (centres undefined), “inactive”.

`CCC(=O)C1OC(O)(CCC2=CCOC2=O)C2(C)CCCC(C)(C)C12` (centres undefined): the compound was classed as inactive. As to `COC1=CC(=O)CC(C)C12Oc1cc(OC)cc(OC)c1C2=O` (centres undefined), the compound was called inactive. Consider `CC(C)=CCCC1(C)C(CC=C(C)C)CC2(CC=C(C)C)C(=O)C(=C(O)c3ccccc3)C(=O)C1(C)C2=O` (centres undefined), for which the compound was called inactive. With `O=C(O)CCC1OC(=O)C(O)=C1c1ccccc1` (centres undefined), the compound was classed as inactive.

For `CC(=O)OC1C(O)C2C(C)C3=CC(=O)OC3(O)CC2C2(C)CCCC(C)(CO)C12` (centres undefined), the call was inactive.

Regarding `CCC(C)C1NC(=O)C(Cc2ccccc2)NC(=O)C(CCCCCC(=O)C(O)CO)NC(=O)C2CCCCN2C1=O` (centres undefined), the result was inactive.

For `CCCCCCCCCCCc1cc(O)cc(O)c1`, the compound was called inactive. As to `C=CCc1ccc(OC(C)Cc2cc(OC)c(OC)c(OC)c2)c(OC)c1` (centres undefined), the result was inactive.

As for `COC(=O)C(CO)NC(=O)c1cccc(O)c1O` (centres undefined), the call was inactive. For the compound `C=C(C(=O)O)C1CC(OC(=O)CC(C)CC)C2(C)CCCC(=C)C2C1` (centres undefined), the outcome was inactive.

Turning to `CCCCCCCCCCCCC(O)/C=C/CCC(=O)O` (centres undefined), the call was inactive. Regarding `CCCCCCC1OC23OC1CCC2CCC(O)C3O` (centres undefined), the compound was called inactive. Turning to `COc1ccc(C(O)C(C)O)cc1` (centres undefined), the result was inactive.

In the case of `CC1(O)CC(C)(O)C2=C(O1)C(=O)c1ccccc12` (centres undefined), the call was inactive. The same measure for `COc1cc2ccc3c(c2cc1OC)N(C)Cc1c(OC)c(OC)cc(OC)c1-3`: “inactive”. `Nc1c(O)cccc1C(=O)O`: the compound was called inactive. With `CC1=C2C(=O)O[C@@H](c3ccoc3)[C@]2(C)CCC1=O` the entry was “inactive”. With `CC(C)=CCn1cnc(=N)c2[nH]cnc21`, the call was inactive. Take `COC(=O)C12OC1CCC1C3(C)CC(C4=CC(=O)OC4O)OC(=O)C3CCC12C` (centres undefined): the outcome was inactive. Regarding `COc1cc(O[C@@H]2O[C@H](CO)[C@@H](O)[C@H](O)[C@H]2O)cc(OC)c1OC`, the compound was classed as inactive. `CC(=O)CCCCCCc1ccc2c(c1)OCO2`: the compound was called inactive.

As for `CO[C@H]1/C=C/[C@@](C)(O)/C=C/C(=O)O[C@H](C)[C@@H](C)CC/C=C/1C`, the call was inactive.

Consider `CC(C)(O)C(O)Cc1ccc2c(c1O)COC2` (centres undefined), for which the compound was called inactive.

For `C=CC(C)(C)c1cc2cc(CC3OC3(C)C)c(OC)cc2oc1=O` (centres undefined), the compound was classed as inactive. Turning to `COc1c(O)cc([C@@H]2Oc3cc(O)cc(O)c3C[C@@H]2O)cc1O`, the call was inactive. With `OC1C(c2ccccc2)CCC(O)(c2ccccc2)C1O` (centres undefined) the entry was “inactive”; with `C=C(C(=O)OC)[C@@H]1CC=C2C=CC(=O)[C@H](C)[C@@]2(C)C1`, “inactive”. Turning to `COc1ccc(-c2coc3cc(O[C@@H]4O[C@H](CO)[C@@H](O)[C@H](O)[C@H]4O)ccc3c2=O)cc1`, the outcome was inactive.
